# Assay results: the supplement of paper PMC6555819
# Experiments:
# Assay in all cases: PBM binding z-score (relative to random genomic background probes); higher = stronger binding; sequences stand for … in GC…GCGATTGACAGCGTAGAATGAAGG
# [1] = system: FXR:RXRa (NR concentration 270 nM, RXRa partner concentration 90 nM)
# How it was run: (§1)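 Regression normalization was applied to scanned fluorescence from custom Agilent 4×180K protein-binding microarrays. Before scanning, arrays were incubated 1 h with ligand-free nuclear receptor dimers, and binding was detected with antibodies against each partner (one per run). Binding z-scores use the random background probes as reference.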
# [2] = system: LXRa:RXRa (NR concentration 270 nM, RXRa partner concentration 90 nM)
# How it was run: as §1
# [3] = system: LXRa homodimer (NR concentration 270 nM)
# How it was run: as §1
# [4] = system: LXRb:RXRa (NR concentration 270 nM, RXRa partner concentration 90 nM)
# How it was run: as §1
# [5] = system: LXRb homodimer (NR concentration 270 nM)
# How it was run: as §1
# [6] = system: PPARa:RXRa (NR concentration 270 nM, RXRa partner concentration 90 nM)
# How it was run: as §1
# [7] = system: PPARg:RXRa (NR concentration 180 nM, RXRa partner concentration 90 nM)
# How it was run: as §1
# [8] = system: PPARg:RXRa 270nM:90nM, anti-RXR (NR concentration 270 nM, RXRa partner concentration 90 nM)
# How it was run: as §1
# [9] = system: PPARg:RXRa 30nM:10nM, anti-RXR (NR concentration 30 nM, RXRa partner concentration 10 nM)
# How it was run: as §1
# [10] = system: PPARg:RXRa 90nM:30nM, anti-RXR (NR concentration 90 nM, RXRa partner concentration 30 nM)
# How it was run: as §1
# [11] = system: PPARg:RXRa DBDmut IVT, anti-RXR (DBD mutation: RXRa K156A/R161A, NR concentration 270 nM, RXRa partner concentration 90 nM)
# How it was run: as §1
# [12] = system: PPARg:RXRa IVT, anti-PPARg (NR concentration 270 nM, RXRa partner concentration 90 nM)
# How it was run: as §1
# [13] = system: PPARg DBDmut:RXRa IVT, anti-PPARg (DBD mutation: PPARg1 K132A/R137A, NR concentration 270 nM, RXRa partner concentration 90 nM)
# How it was run: as §1
# [14] = system: PPARg DBDmut IVT, anti-PPARg (DBD mutation: PPARg1 K132A/R137A, NR concentration 270 nM)
# How it was run: as §1
# [15] = system: PPARg homodimer (NR concentration 180 nM)
# How it was run: as §1
# [16] = system: PXR:RXRa (NR concentration 270 nM, RXRa partner concentration 90 nM)
# How it was run: as §1
# [17] = system: PXR homodimer (NR concentration 270 nM)
# How it was run: as §1
# [18] = system: RARa:RXR (NR concentration 270 nM, RXRa partner concentration 90 nM)
# How it was run: as §1
# [19] = system: RARa homodimer (NR concentration 270 nM)
# How it was run: as §1
# [20] = system: RARb:RXRa (NR concentration 270 nM, RXRa partner concentration 90 nM)
# How it was run: as §1
Sequence,PBM binding z-score [1],PBM binding z-score [2],PBM binding z-score [3],PBM binding z-score [4],PBM binding z-score [5],PBM binding z-score [6],PBM binding z-score [7],PBM binding z-score [8],PBM binding z-score [9],PBM binding z-score [10],PBM binding z-score [11],PBM binding z-score [12],PBM binding z-score [13],PBM binding z-score [14],PBM binding z-score [15],PBM binding z-score [16],PBM binding z-score [17],PBM binding z-score [18],PBM binding z-score [19],PBM binding z-score [20]
ACTCGGAGGACGAAGGTCAGAGCTACGCCAGTGA,0.736,1.2,-0.109,0.941,-0.551,2.3,2.67,3.52,1.07,3.02,-0.0159,0.85,-1.22,-0.524,1.01,1.4,-0.0782,1.77,0.154,2.81
CCTCGGAGGACAAGAGGAGGTCAGAGCTGCCAGA,0.831,1.16,0.18,0.759,-0.815,1.62,0.27,-0.135,-0.865,-0.28,-0.0535,0.408,-0.899,-1.36,0.986,1.71,-0.0509,1.94,0.29,2.54
ATATGTAGTTTAAGGGTCATTCAGGTTGGTTCGC,4.61,4.11,2.99,4.07,1.53,5.03,6.25,6.64,5.02,6.74,1.53,3.45,1.66,1.44,3.5,5.01,3.06,4.34,2.87,3.42
CCTTACGGGTCACGACGTTATAGCACGACGAGCG,6.55,4.13,0.322,3.66,0.374,5.69,6.15,5.93,2.65,4.97,3.85,4.92,0.866,0.177,1.83,3.57,0.0826,4.61,1.39,4.34
CTACCAAGTTGAACAAGGTCGTTGATTACTATTC,1.16,1.41,0.853,1.91,0.134,1.73,0.0728,0.171,0.12,0.362,0.743,0.688,0.967,0.704,1.45,2.65,4.18,1.96,1.44,1.29
ATCGAAAGGTCGACGGTGAGTATACCCACCCGAA,4.38,3.44,0.131,2.47,0.548,4.12,2.45,3.09,1.17,2.63,-0.188,1.6,0.9,0.777,1.58,2.43,-0.256,3.22,0.352,3.8
CCTACTTGGCCAAAGGTCATTGATTCCAATGCTC,5.47,5.24,4.8,5.11,1.42,5.78,9.42,8.35,8.32,9.45,2.53,4.83,0.228,0.876,3.67,5.46,2.07,5.85,1.65,4.57
ACTATTAGTTGACTTAGGGCAAACGATACGACGC,0.00537,0.0216,0.165,0.185,0.529,0.325,1.17,0.319,0.276,0.322,0.0351,0.568,1.39,1.52,0.392,0.274,0.0698,0.533,0.0866,0.712
AGAACGAGGGCAATGAGTTGATAGCTCGGGTGGC,0.0898,-0.196,-0.745,-0.286,-0.548,1.23,1.03,0.695,-0.213,0.434,3.68,2.41,0.337,-0.763,-0.195,1.36,5.33,0.0914,-0.796,2.08
GCATATAGGTAATACAAGGTGAAAGTCCGATTGT,2.2,2.59,0.161,0.649,-0.271,1.68,1.37,1.36,0.636,0.931,4.15,3.2,1.3,0.902,0.296,0.502,0.135,0.993,0.75,0.523
TTACCAAGGTAAGCTGAGGTCGTTGATCCAACTC,0.46,2.12,-0.287,0.881,-0.769,1.3,-0.244,0.0724,-0.421,-0.31,-0.0286,0.407,-0.293,-0.159,-0.361,3.52,0.144,1.9,-1.52,0.571
ATCGAAAGGTCGTGAGGTGATTATACAGAAAGGC,5.04,4.01,0.374,3.36,0.471,4.92,4.09,4.21,1.66,2.92,0.336,1.93,1.12,1.16,1.42,3.14,0.165,3.89,0.608,4.08
TCTTGTAGATCAAGCAAGTTAAGAAAGCCTGAGT,0.00157,-0.0687,-0.36,-0.0255,-0.715,0.295,-0.623,1.01,2.4,1.72,1.73,0.172,-0.613,-0.0624,-0.466,0.15,0.419,0.014,-0.373,0.115
